Bioassay records deposited in PubChem by National Center for Advancing Translational Sciences (NCATS).
The list is not random: actives were taken first. Their share in the collection is about 2.8%.
HepG2 viability: kills HepG2 cells in TGF-b inhibitor counter-screen; HepG2 CAGA-GFP viability, ATP luminescence, 18 h; hit rate 0.76% among 410,000; Potency, µM (doses to about 46.1 µM), inactives show at the top dose activity change, negative = cytotoxicity, most hits filed as cytotoxic
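CellTiter-Glo luminescence gave cytotoxicity after 18 hours at 37 degrees C. The cells were HepG2 CAGA-GFP in 1% FBS DMEM, stimulated with 500 pg/mL TGF-beta after compound addition. %Activity was normalised to no-cell wells (complete cell-killing) and DMSO (no toxicity), and curves were fitted and classified.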
HTT cytoprotect: Huntington cell model cytoprotection by ATP luminescence | PC12 HTT-Q103 induced, cytoprotection, ATP luminescence, 40 h | Potency, µM (doses to about 56.4 µM), for the others: cytoprotection (ATP increase), usual class: activators | hit rate 0.14% among 230,000 | AID 1471; further: % of control where 0% means no effect; nearly all actives have a fitted effect of over 45% in size
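Rat PC12, Q103 Htt exon1-GFP fusion, ecdysone promoter; tebufenozide inducer 100 nM final; compound titration; qHTS, 1500 cells/well; ATPlite luminescent read.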
ATXN viability: viability counter-screen for ATXN expression inhibitors. S2 cells (HEK-293 line with an ATXN2-luciferase reporter) viability, CellTiter-Fluor protease fluorescence, 24 h. AID 651635. hit rate 0.49% among 400,000. Potency, µM (doses to about 56.7 µM), hits mostly cytotoxic; further: nearly all actives have a fitted effect of over 40% in size
HttQ103 aggreg: reduces HttQ103-GFP aggregates in PC12 cells; PC12 HttQ103-GFP aggregates, Acumen cytometry, 40 h; Potency, µM (titrated, usually from 46.1 µM), for the others: at the top dose activity change, negative = inhibition, hits mostly inhibitors; hit rate 1.1% among 220,000; AID 1688; further: on the % scale 0 is the no-effect control and ±100 the full control effect; nearly all actives have a fitted effect of over 60% in size
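Aggregate formation scored by laser-scanning cytometer (488 excitation, 500–530 emission) in lysed PC12 cells expressing Q103-GFP after 100 nM tebufenozide induction; library tested in dose series, with ATPLite reagent added in the multiplex.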
ATXN2 expr inh: reduces ATXN2 reporter expression in HEK-293 cells. HEK-293 ATXN2-luciferase reporter, luminescence, 24 h. Potency, µM (titrated, usually from 57 µM), for the others: at the highest dose activity change, negative = inhibition, hits mostly inhibitors. hit rate 0.72% among 360,000. AID 1745845; further: on the % scale 0 is the no-effect control and ±100 the full control effect; nearly all actives have a fitted effect of over 55% in size
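ATXN2-luciferase reporter cells (luciferase flanked by upstream and downstream ATXN2 gene portions) were treated 24 h at 37 °C with compounds at up to 57 uM. SteadyGlo luminescence gave expression; GF-AFC fluorescence gave viability.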
TGFb SMAD3 inh: inhibitors of TGF-b signaling; HepG2 CAGA-GFP TGF-b/SMAD3 reporter, GFP fluorescence, 18 h; TGF-beta stimulated, 500 pg/mL final; Potency, µM (top dose mostly 46.1 µM), for inactives: top-dose activity, negative = inhibition, hits mostly inhibitors; AID 588855; hit rate 1.2% among 410,000; further: on the % scale 0 is the no-effect control and ±100 the full control effect; nearly all actives have a fitted effect of over 65% in size
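HEPG2 CAGA-GFP reporter cells (1000/well, DMEM with 1% FBS) received compounds, then recombinant TGF-beta at 500 pg/mL final for 18 hours at 37 degrees C. Per-cell GFP summed per well was normalised to unstimulated and stimulated DMSO controls before curve fitting.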
* = called active by the depositor; i = inactive; ? = inconclusive; / = no result given; ! = not active in a repeat; [ ] = another dose, or the depositor's remark. The call rests on the fitted dose curve; in most records, active means well fitted curve in the direction sought with a large enough effect; inconclusive means small, poorly fitted or top-dose-only effect, or another doubt; inactive means no such curve, though single readings can be large; an effect the other way counts as inactive or inconclusive. Potency means the concentration at half of the fitted maximal effect.

SMILES | HepG2 viability | HTT cytoprotect | ATXN viability | HttQ103 aggreg | ATXN2 expr inh | TGFb SMAD3 inh
CCC(=O)OCOc1ccc(/C=C2/CCC(CN(C)C)C2=O)cc1 (stereo not drawn) | -99% | / | ? | / | ? | 6.3µM*
CCOc1ccc(-c2ccc(/C=C3/C(=N)N4C(C)=CSC4=NC3=O)o2)c([N+](=O)[O-])c1 | -6% | 23%[10 µM] | ? | -18% | -10% | -29%
Cc1ccc(-c2csc(N3CCN(CCCn4c(C(F)(F)F)nc5ccccc54)CC3)n2)cc1 | -24% | / | ? | / | -26% | ?
O=C1c2cccc(NCCCNCCO)c2C(=O)c2cccc(NCCCNCCO)c21 | -65% | / | / | / | 13µM* | 16µM*
Cc1csc2c(N3CCN(C(=O)NC(C)(C)C)CC3)ncnc12 | -21% | 27%[10 µM] | i | 4%[9.22 µM] | 0% | ?
CCCCCCNC(=O)OC12CN(C(=O)OC(C)C)N(C(=O)OC(C)C)CC1(O)CN(S(=O)(=O)c1ccc(C)cc1)C2 (stereo not drawn) | -32% | / | / | / | ? | ?
CCC1C(=O)NCCN1Cc1ccc2c(c1)CN(Cc1ccc(OC)cc1OC)CCO2 (stereo not drawn) | / | / | i | / | / | /
COc1ccc2sc(-c3ccc(N(C)C)cc3)c(C#Cc3cncn3C)c2c1 | 8.9µM* | / | / | / | ? | ?
COCC(=O)Nc1cc(C(=O)NC2CCCc3ccccc32)c2c(c1)nc(-c1ccncc1)n2C (stereo not drawn) | / | / | i | / | / | /
Oc1ccc(Br)cc1-c1cc(-c2ccccc2Cl)[nH]n1 | -22% | 7%[10 µM] | i | -4%[9.22 µM] | 4% | -29%
C[N+](C)(C)c1ccc(/C=C2\C=Cc3ccccc32)cc1 | -31% | / | / | / | / | 11%
Cc1ccc(-c2nnc(Nc3cccc(O)c3)c3ccccc23)cc1S(=O)(=O)N1CCN(C)CC1 | 0% | / | ? | / | -10% | -22%
CCCCN(CC(O)COc1cccc(C)c1)CC(O)COc1cccc(C)c1 (stereo not drawn) | -100% | / | ? | / | -33% | 16µM*
CC1CCC(C(C)C)C(OC(=O)Cn2c(-c3ccc(Cl)cc3)[n+](C)c3ccccc32)C1 (stereo not drawn) | 11µM* | -50%[10 µM] | ? | ? | ? | ?
CCN[C@@H]1C[C@H](N)[C@@H](OC2OC(CN)=CCC2N)[C@H](O)[C@H]1O[C@H]1OC[C@](C)(O)[C@H](NC)[C@H]1O (stereo partly drawn) | / | / | i[0.575 µM] | / | -2%[0.709 µM] | /
COc1ccc(-c2cnnc(CCCn3ccnc3-c3ccccc3)n2)cc1 | / | -14%[10 µM] | / | / | / | /
CN(c1ccccc1)S(=O)(=O)c1cccc(C(=O)Nc2nccs2)c1 | -20% | -127% | i | -20% | / | -13%
O=C(NCCCCc1ccccc1)c1ccccc1 | -65% | -12% | i | -18% | -4% | 15%
CCCCCc1ccc(S(=O)(=O)NCCc2ccncc2)cc1 | -17% | -8% | i | 11µM* | -29% | -5%
CCN1C(=O)C2C(C1=O)N1C(c3cccs3)C3C(=O)N(CC)C(=O)C3N1C2c1cccs1 (stereo not drawn) | 10% | -2% | ? | 28µM* | 4% | -23%
O=C(COc1nnnc2ccccc12)N1CCCc2ccccc21 | -1% | 13%[10 µM] | i | 4.5µM* | -1% | -1%
COc1cc(Cl)c(CN2CCOc3ccc(CN4CCCCC4CO)cc3C2)cc1OC (stereo not drawn) | / | / | i | / | / | /
CC1=C2[C@H](/C=C(\C)C(=O)O)CC[C@@H](C)[C@H]2CC1 | / | 1% | / | / | / | /
COc1ncnc2c1sc1nc(-c3ccccc3)c3c(c12)CCCC3 | 0% | -30%[10 µM] | i | -1% | -8% | 5%
COc1ccc(-c2noc(C3CCCN(C(=O)c4ccccc4)C3)n2)cc1 (stereo not drawn) | -23% | 0%[10 µM] | i | -21%[9.22 µM] | 4% | -20%
SMILES | HepG2 viability | HTT cytoprotect | ATXN viability | HttQ103 aggreg | ATXN2 expr inh | TGFb SMAD3 inh
O=C(NCCc1nnc2n1CCN(Cc1ccccn1)CC2)c1ccc(F)cc1 | / | / | i | / | / | /
COc1ccc(-c2cccc(C3C4C=CCCC4(C)C(=O)N3Cc3ccccc3)c2)cc1 (stereo not drawn) | -23% | / | / | / | / | ?
Cc1ccc(CN(Cc2cc3cc(C)ccc3[nH]c2=O)Cc2nnnn2Cc2ccccc2)cc1 | -5% | / | / | / | / | 5%
CN1CCN(C2=C(NS(=O)(=O)c3cccs3)C(=O)c3ccccc3C2=O)CC1 | -27% | 13%[10 µM] | i | 24%[9.22 µM] | ? | ?
CN(C)CCCN(C(=O)/C=C/c1cccs1)c1nc2c(F)cccc2s1 | 13µM* | -25% | ? | ? | ? | 18µM*
CCC[C@H]1COCCS(=O)(=O)N1Cc1cccc(F)c1 | -18% | / | / | / | / | -6%
CS(=O)(=O)N1CCN(Cc2cc3nc(-c4cccc5[nH]ncc45)nc(N4CCOCC4)c3s2)CC1 | -8%[92.2 µM] | / | / | / | ? | -29%[92.2 µM]
O=C(COC(=O)c1cc([N+](=O)[O-])ccc1N1CCOCC1)Nc1ccc(Cl)cn1 | -34% | / | ? | / | 7.1µM* | ?
CS[C@H]1SC[C@@H]2C(=O)N(C)[C@H](C(C)C)C(=O)OC[C@H](NC(=O)c3cnc4ccccc4n3)C(=O)N[C@H](C)C(=O)N(C)[C@@H]1C(=O)N(C)[C@H](C(C)C)C(=O)OC[C@H](NC(=O)c1cnc3ccccc3n1)C(=O)N[C@H](C)C(=O)N2C | / | / | / | / | 0.011µM* | /
CCCCc1nc2c(c3c1C[C@H](C)OC3)CN(C(=O)Cc1cccc(OC)c1)CC2 | / | -15%[10 µM] | / | / | / | /
CC(C)C[C@@H](CN1CCC[C@@H]1CN1C(=S)NC[C@@H]1Cc1ccccc1)N1C[C@H](Cc2ccc(O)cc2)N(CC2CCCCCC2)C1=S | -80% | / | 14µM* | / | 22µM* | ?
CCn1c2ccccc2c2cc(/C=N/NC(=O)c3cc(O)cc(O)c3)ccc21 | -52% | -7%[10 µM] | ? | 11%[9.22 µM] | -22% | 16µM*
Cc1ccc(CN2[C@H]3CCCC[C@@H]3OCCS2(=O)=O)cc1 | 8% | / | / | / | / | -3%
COc1ccc(NC(=O)CCS(=O)(=O)c2nc(-c3ccc4c(c3)OCO4)cc(C(F)(F)F)n2)cc1 | 11µM* | / | / | / | / | ?
N=c1c2c(ncn1Cc1ccco1)Oc1ccc3ccccc3c1C2c1ccccc1 (stereo not drawn) | -2% | 0%[10 µM] | / | ? | 22µM* | 0%
NC(N)=Nc1nc(-c2ccccc2)c2cc(F)ccc2n1 | -79% | / | 5.6µM* | ? | ? | ?
O=C1CSc2ccc(C(=O)Nc3cccc(S(=O)(=O)Nc4ccc(Br)cc4)c3)cc2N1 | 16µM* | 38%[10 µM] | ? | 7.9µM* | / | 13µM*
C#CCN(C[C@@H]1[C@@H](OC(=O)NCCCCCC)[C@@H](OC(=O)NCCCCCC)Cn2c(=O)ccc(=O)n21)S(=O)(=O)c1ccc(C)cc1 | 6.3µM* | / | 4µM* | / | 3.5µM* | 6.3µM*
Nc1nc(SCC(=O)Nc2ccc3c(c2)OCO3)n[nH]1 | 10µM* | -15% | i | 0% | 8% | -2%
CCOc1ccccc1NC(=O)c1nc(S(=O)(=O)Cc2cccc(C)c2)ncc1Cl | -21% | / | 32µM*! | / | -12% | ?
CCCCCCCCCCOC(=O)Cn1c(COc2ccc(Cl)cc2)[n+](C)c2ccccc21 | 13µM* | / | / | / | / | 13µM*
C#CCC(Cc1cnc2nc(N)nc(N)c2n1)c1ccc(C(=O)N[C@@H](CCC(=O)O)C(=O)O)cc1 (stereo partly drawn) | / | / | ? | / | 0.54µM* | /
CC(O)C1C(=O)N2C(C(=O)O)=C(SC3CNC(C(=O)N(C)C)C3)C(C)C12 (stereo not drawn) | / | / | / | / | 7% | /
O=C(c1ccncc1)N1CCC[C@@]2(CCN(Cc3ccccc3)C2)C1 | / | -6% | / | / | / | /
